# Most compounds without a hit are left out; they make up all but 2.2% or so of the library.
# ANO1 activ: TMEM16A chloride channel activators or potentiators, primary screen, cell-based, HTS | 0.3% of 340,000 active | HEK293 TMEM16A/YFP-H148Q/I152L, iodide quench fluorescence; hits give low values | B-score at 10 µM | Anoctamin-1 (Mus musculus), Q8BHY3;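 active = fluorescence-ratio B-score plate-corrected deviation score at least 3 library SD below zero, with starting fluorescence score within 5 deviations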;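 note: channel opened by trigger with iodide after compound preincubation; score built on the fluorescence ratio of max minus min over baseline; more negative score means more quench and so TMEM16A activation or potentiation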
# NOD2-RIPK2 inh: NOD2-RIPK2 binding disruptors in cells, primary screen, fluorescence, CHO cells, BLA complementation | Receptor-interacting serine/threonine-protein kinase 2 (Homo sapiens), O43353 | CCF4 ratio | inhibition, % at 4.98 µM | 0.38% of 360,000 active | AID 624267, 2012; in the data active = inhibition above about 21%;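 note: 0% = vehicle only and 100% = reference blocker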
# GRK2 aptamer HTS: compounds blocking aptamer binding on GRK2 – biochemical, human GRK2, bead flow cytometry, HTS, primary screen; Beta-adrenergic receptor kinase 1 (Homo sapiens), P25098; FAM-aptamer displacement from GRK2; inhibition of aptamer binding, % at 10 µM; 0.59% of 330,000 active;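 active = inhibition of aptamer binding above 40%, roughly 3 SD of noise, on plates passing a quality check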;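 note: median bead fluorescence of bound FAM aptamer so fluorescent compounds give negative values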
# TLR9-MyD88 block: inhibitors of TLR9-MyD88 association in cells, primary screen, cell-based, CHO, BLA complementation, fluorescence; CCF4 FRET ratio; inhibition, % at 4.98 µM; 0.21% of 340,000 active;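 active = inhibition above the mean over all tested compounds plus 3 SD, cut at about 21% in these data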;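 note: 0% = DMSO only wells and 100% = clavulanate BLA inhibitor control wells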
# Target sequence (Q99836 whole entry, looked up): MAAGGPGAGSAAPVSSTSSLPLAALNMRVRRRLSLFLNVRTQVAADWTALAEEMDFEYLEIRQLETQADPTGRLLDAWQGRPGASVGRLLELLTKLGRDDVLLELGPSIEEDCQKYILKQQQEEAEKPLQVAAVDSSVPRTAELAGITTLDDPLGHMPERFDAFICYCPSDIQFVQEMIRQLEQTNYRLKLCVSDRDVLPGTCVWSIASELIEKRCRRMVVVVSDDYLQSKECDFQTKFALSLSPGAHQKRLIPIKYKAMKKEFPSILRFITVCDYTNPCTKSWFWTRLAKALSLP
# Target sequence (Q9NR96 whole entry, looked up): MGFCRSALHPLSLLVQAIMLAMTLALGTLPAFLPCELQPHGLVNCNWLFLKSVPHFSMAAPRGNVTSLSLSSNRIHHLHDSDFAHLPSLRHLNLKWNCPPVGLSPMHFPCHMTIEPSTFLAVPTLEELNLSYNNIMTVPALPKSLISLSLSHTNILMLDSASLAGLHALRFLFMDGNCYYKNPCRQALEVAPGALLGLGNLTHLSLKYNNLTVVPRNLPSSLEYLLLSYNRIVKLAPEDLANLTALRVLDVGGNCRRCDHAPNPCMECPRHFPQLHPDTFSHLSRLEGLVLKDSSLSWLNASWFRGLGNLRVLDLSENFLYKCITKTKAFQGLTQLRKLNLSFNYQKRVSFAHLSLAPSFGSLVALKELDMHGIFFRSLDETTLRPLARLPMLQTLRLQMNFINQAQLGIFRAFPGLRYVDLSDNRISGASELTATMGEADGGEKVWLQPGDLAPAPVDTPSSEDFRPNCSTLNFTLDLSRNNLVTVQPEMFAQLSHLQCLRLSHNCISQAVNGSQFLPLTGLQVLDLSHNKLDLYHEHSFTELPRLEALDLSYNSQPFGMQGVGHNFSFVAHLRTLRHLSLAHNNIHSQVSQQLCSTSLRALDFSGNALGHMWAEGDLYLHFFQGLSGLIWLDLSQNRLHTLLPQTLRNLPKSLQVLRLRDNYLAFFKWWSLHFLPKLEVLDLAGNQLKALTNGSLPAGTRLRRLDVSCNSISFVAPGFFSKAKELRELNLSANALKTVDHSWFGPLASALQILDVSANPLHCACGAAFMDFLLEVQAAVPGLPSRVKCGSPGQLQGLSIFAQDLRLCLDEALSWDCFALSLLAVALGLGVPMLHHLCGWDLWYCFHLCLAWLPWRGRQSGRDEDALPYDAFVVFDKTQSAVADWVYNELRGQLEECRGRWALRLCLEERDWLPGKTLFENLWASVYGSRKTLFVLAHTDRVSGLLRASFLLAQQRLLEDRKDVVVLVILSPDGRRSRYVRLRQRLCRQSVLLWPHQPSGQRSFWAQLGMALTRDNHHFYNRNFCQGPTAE
# TMEM16A inh: TMEM16A chloride channel inhibitors, primary screen, cell-based, HTS; Anoctamin-1 (Mus musculus), Q8BHY3; HEK293 TMEM16A/YFP iodide influx fluorescence, ionomycin; normalized B-score (activity score, 25-100; higher = stronger inhibition) at 10 µM; 1.2% of 310,000 active;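 active = ratio plate-corrected score three or more library SD toward inhibition, starting fluorescence score within five deviations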;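 note: score derived from kinetic fluorescence span divided by baseline fluorescence per well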
# TLR4 MyD88 comp: inhibitors of TLR4-MyD88 association in cells, primary screen, cell-based, HeLa CL3-4, BLA complementation, FRET ratio; Toll-like receptor 4 (Homo sapiens) + Myeloid differentiation primary response protein …; HeLa CL3-4 TLR4/MyD88 BLA complementation; inhibition, % at 8.4 µM; 0.18% of 200,000 active; in the data active = inhibition above about 25%;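 note: 0% = vehicle and 100% = reference inhibitor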
# TMEM16A reconf: TMEM16A chloride channel inhibitors, confirmation, cell-based, re-confirmation; shares compounds with TMEM16A inh; inhibition, % at 10 µM; HEK293 TMEM16A/YFP-H148Q, iodide quench fluorescence; ionomycin added to raise cell calcium; 39% of 2,300 active;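 active = mean duplicate percent inhibition, scaled so buffer wells are 0 and the reference blocker 100, over three buffer SD above buffer mean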
# TMEM16A Ca cntr: calcium mobilization in TMEM16A/YFP HEK293 cells, confirmation, counter-screen for TMEM16A inhibitor project; shares compounds with TMEM16A inh; Fluo4 calcium mobilization; calcium response (% of ionomycin), % at 10 µM; 2% of 2,300 active;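 active = duplicate-averaged calcium signal over 20% of the ionomycin maximum, relative to buffer baseline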;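 note: each well's signal is peak minus trough fluorescence divided by its pre-addition baseline; 0% = buffer wells and 100% = ionomycin wells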
# YFP-HEK293 quench: iodide YFP quench changes in parental YFP-HEK293, counter-screen for TMEM16A inhibitor project, cell-based | 2,300 tested, under 10 active | shares compounds with TMEM16A inh | YFP ratio F(max-min)/F0 at 10 µM | ionomycin;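 active = yellow fluorescent protein signal ratio exceeding the buffer control mean by over 5 SD of those controls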;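 note: ratio is mean of duplicate wells from kinetic YFP trace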
# ClC-1 rat inh: ClC-1 chloride channel inhibition, selectivity assay for TMEM16A inhibitor project, cell-based, voltage-dependent ClC-1; CHO ClC-1-YFP, iodide influx fluorescence quench; iodide control reads 0, buffer control 100; 2,300 tested, under 10 active; AID 652236, 2013; shares compounds with TMEM16A inh; ratio percent, % at 10 µM;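 active = duplicate-mean ratio percent above the mean of iodide-only control wells, which defines zero, plus 5 of their SD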;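 note: higher percent means stronger block of ClC-1 iodide influx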
# * marks the source's active call; other numbers are inactive results; i = inactive; . = no result shown.
SMILES,ANO1 activ,NOD2-RIPK2 inh,GRK2 aptamer HTS,TLR9-MyD88 block,TMEM16A inh,TLR4 MyD88 comp,TMEM16A reconf,TMEM16A Ca cntr,YFP-HEK293 quench,ClC-1 rat inh
CC(C)C(=O)N1CCC1(C)C(=O)Nc1ccc2[nH]ccc2c1 (centres undefined),.,2,.,.,.,.,.,.,.,.
CC(C)C(Nc1ccc(S(=O)(=O)N2CCOCC2)cc1[N+](=O)[O-])C(=O)O (centres undefined),i,-6,2,-13,i,0,.,.,.,.
O=C(Nc1ccc(C(=O)NCC2CCN(Cc3ccccc3F)CC2)cc1)C1=CSCCO1,i,-2,0,-9,i,.,.,.,.,.
COC(=O)C1=C(C(=O)OC)SC(=C2C(=S)C(C)(C)N(C(=O)CC(C)C)c3ccccc32)S1,i,-1,4,-3,25*,11,i,i,-1.1,-12
S=C(Nc1ccccc1)N1CCN(C(=S)Nc2ccccc2)CC1,.,.,3,.,i,-4,.,.,.,.
O=C(Nc1nnc(C(F)(F)F)s1)C1COc2ccccc2O1 (centres undefined),i,2,5,3,100*,-7,30%*,i,-1.1,-17
COc1ccc(Cc2noc(CN3CCN(Cc4cccc(Cl)c4)CC3)n2)cc1OC,i,7,6,-6,i,-5,.,.,.,.
COc1ccccc1Cc1c(C(C)(C)C)nc2c3ccccc3ccn12,.,-1,.,.,.,.,.,.,.,.
CNC(=O)c1c(NC(=O)c2ccc(S(=O)(=O)N3CCCc4ccccc43)cc2)sc2c1CCN(C)C2,i,7,0,6,i,.,i,i,-0.85,-2
C=CCn1c(COc2cccc3ccc(C)nc23)nnc1SCC(=O)O,i,1,0,-11,i,9,.,.,.,.
O=C1NC(=O)/C(=C/c2ccc(-c3cc(C(=O)O)ccc3Cl)o2)S1,i,12,14,-14,i,.,.,.,.,.
CCc1ccccc1N(C)C(=O)CCc1nc(-c2ccc(C)cc2)no1,i,9,0,1,100*,3,i,i,-1.1,6
Cc1cc(N2CCCC2=O)cc(C)c1S(=O)(=O)NCCOc1ccc(C(C)(C)C)cc1,i,0,2,-1,25*,3,i,i,-1.1,-29
CC(C)CCN1CCN(Cc2cccc(C(F)(F)F)c2)CC1CCO (centres undefined),i,-11,2,-10,i,-76,.,.,.,.
Cc1ccc2[nH]c3c(N4CCN(Cc5ccccc5)CC4)ncnc3c2c1,i,6,0,3,100*,4,38%*,i,-1.1,-22
Cc1ccc(-n2c(C)cc(C(=O)COc3c(CO)cc(F)cc3CO)c2C)cc1C,i,7,1,-2,25*,0,32%*,i,-1.1,-4
C=CCc1ccc(OCCOCCOc2ccccc2[N+](=O)[O-])c(OC)c1,i,-1,0,6,100*,6,i,i,-1.1,-11
Cn1cnnc1SCC(=O)N1CCc2ccccc21,i,-5,0,4,i,-7,.,.,.,.
C=CCOc1ccc(/C=C2\SC(=S)N(NS(=O)(=O)c3ccccc3)C2=O)cc1,i,1,3,-1,100*,.,88%*,i,-1.1,-48

# Screens deposited in PubChem BioAssay by several laboratories.
